In the supplement of paper PMC6555819:

tested on: VDR:RXRa (NR concentration 270 nM, RXRa partner concentration 90 nM); assay: PBM binding z-score (relative to random genomic background probes); higher = stronger binding; sequences stand for … in GC…GCGATTGACAGCGTAGAATGAAGG
Experimental: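 Protein-binding microarray (Agilent 4x180K custom design, double-stranded 60-nt probes: 5' GC cap, 34-nt variable region, 24-nt constant primer region; full probe sequence given). Purified or IVT nuclear receptor:RXRα heterodimers (3:1 NR:RXRα, mostly 270:90 nM) or homodimers were incubated for 1 h in PBS with 2% milk and no ligand, then detected with Alexa488 antibodies. Fluorescence from o1-orientation probes (~5 replicates averaged) was converted to z-scores against 500 random hg19 background probes. Variable regions are seed direct-repeat (DR0–DR5) sites, all their single-nucleotide variants and half-site ablations.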

Sequence | PBM binding z-score
CGTCCAAGGTCAGAGAGGTCAGTGGATGCCGAGT | 7.33
CCTACTGGGCCAAGGTCAATGATCAGTCAAAGCA | 2.24
GCTTGTAGATCAAGGTTCAGAAAGACTAAGCTAA | 0.919
TTACCAAGGTGAAAGGGCGTTGATGCACGCCTTG | 0.61
AGGCAAAGTTCAGGACGAGGTAACGTAAAGCACG | 2.67
GCTGCTAGCTCAACTGATGGTCAGCTAAAGCTCG | -0.797
CGAACGAGGGCCTGAGTTGATAGCAAATGCCGAT | -0.469
CCTCGGAGGACAGAAGGTCAGGGCTGTCCGCTTT | 0.967
CCTACTGGGCCATCAGGTCATTGGTATCAACGTT | 2.04
CCTATTAGGTGACCATAAGGGCAACCGAAGCTCG | 0.646
CAAACTAGGTCACCAAAGGTCAAAGTCGAATGAC | 6.93
CCTCGGAGGACAACAGGAGGTCAGATCTGCCAGA | 1.72
TAGCCTAGGTCATGGGCCAGTCTACCACGCGAAC | 1.82
TCTTGTAGATCGACAGGAGGTTAAGAAAGATCGA | 0.501
TCTAGTTGGTCACGGATGTCACACACGACGGGTA | 1.18
CTCGAAAGGACGTGCTCAGGTGAGTATACCAAAC | -0.251
ACTATTAGTTGAGGCGAGGGCAACCGATAGGTTG | 0.632
CAAACTAGGTCATCGGAAGGTCAAAGTCCGCATG | 5.72
CCAGATAGGTGAAAGGTAACTCAGTCTGGTACGC | 0.921
CCTAGCAGGGCAATCTGGGTCACTCAAGGCTTGA | 1.08

Sequence | PBM binding z-score
CCTACTGGGCCACGAGAGGTCATTGATTCAGTGA | 4.45
CCTCGGAGGACAACAGGAGGTCAGGGCTGCCAGA | 1.62
CAAACCAGGTCAAGGTCAAAGTCGGTTTGTGCCA | 5.66
CCGACTGGGGCAGAAGGGTTACCATACCATCCGG | 0.121
ACTATTAGTTGAGACGACGGCAACCGATAGGTTG | -0.484
CCTATTAGTTGACCATAAGGGCAATCGAAGCTCG | 0.713
GCTAGTTGGTCAGTAAAAGTTCACACACCGGTCG | 2.55
ACCTCTAGGTAAAGATAGTTCAGTGAATGCAAAT | 0.302
CTACCAAGGTGAACAAAGTCGTTGATTACTATTC | 0.601
TCATATAGGTAAAGGTGTAAGTCGAACGATATGA | 0.297
GATACAGGGTCAAGGCGAGAGTACGCGTATTGAT | 4.4
CGTCCAAGGTCTTAGGAGGTCAGTGAAGACAGAT | 2.89
ACTCGGAGGACAAAGGTCAGATCTACGCCAGTGA | 3.49
AGTCAAAGTTCACTAGGTAACGTGAGATTCAGCT | 3.88
CCTACCGGGCCAAAGGTCATTGATTCCAATGCTC | 4.8
ATCTCTAGGTAACCAGGTTCAGTGAATGCCGAAC | 4.05
GCATATAGGTAATACAAGGTGAACGTCCGATTGT | 0.043
AGTCAAAGTTCATCTAGGTAACGTTAGATATGCT | 5.11
CATACAGGGTCAGCTAGTCCAGAGTAGGGACGGC | 4.36
GGGACGAGGGCAAAGTTGATAGCATCTGTCGACG | 1.47
